Data reported in PubChem BioAssay (Tox21).
“And” between values parts separate entries of the source, which are not always exact repeats. Equal values may be shown once. Inconclusive results are not listed. Where a structure was tested more than once in an assay, its records may differ in their call. The source made the active and inactive calls. Unless noted, the call rests on the fitted dose curve.

Tests used:
[1] = Nuclear factor erythroid 2-related factor 2/antioxidant responsive element (Nrf2/ARE) small molecule agonists: qHTS cell viability counter screen in human keratinocytes (AID 1919968; active means well fitted curve in the direction sought with a large enough effect in the repeat runs; an effect the other way counts as inactive or inconclusive; further: nearly all actives have a fitted effect of over 55% in size; further: potency means the concentration at half of the fitted maximal effect)
How it was run: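 CellTiter-Fluor fluorescence, read 1 h after reagent, gave viability in the same wells as the ARE-luciferase assay. KeratinoSens cells (1,500/well) had 23 h compound exposure at 37 C/5% CO2 following 5 h plating.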

[2] = Nuclear factor erythroid 2-related factor 2/antioxidant responsive element (Nrf2/ARE) small molecule agonists: luciferase reporter gene qHTS assay in human keratinocytes (AID 1919969); further: nearly all actives have a fitted effect of over 35% in size; further: potency means the concentration at half of the fitted maximal effect
[3] = biological target: Gonadotropin-releasing hormone receptor (Homo sapiens) (UniProt P30968); experiment: Human gonadotropin-releasing hormone receptor (GnRHR) small molecule agonists, calcium flux assay in GnRHR-HEK293 cells (AID 1920063); further: nearly all actives have a fitted effect of over 35% in size
Chain of Gonadotropin-releasing hormone receptor (Homo sapiens) (P30968 whole entry, looked up): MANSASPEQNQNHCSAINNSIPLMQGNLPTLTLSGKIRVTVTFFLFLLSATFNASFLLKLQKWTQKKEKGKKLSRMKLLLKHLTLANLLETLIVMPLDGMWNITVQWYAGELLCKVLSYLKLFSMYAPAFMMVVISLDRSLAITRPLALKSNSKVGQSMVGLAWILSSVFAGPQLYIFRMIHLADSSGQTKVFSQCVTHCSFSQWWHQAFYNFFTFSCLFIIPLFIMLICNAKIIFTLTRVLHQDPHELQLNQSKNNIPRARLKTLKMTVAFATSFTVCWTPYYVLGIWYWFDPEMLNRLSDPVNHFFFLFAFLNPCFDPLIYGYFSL
How it was run: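 Agonist mode: compounds at 15 concentrations, in triplicate, went onto calcium dye-loaded GnRHR-HEK293 cells. Intracellular calcium was then followed as 480/540 nm fluorescence at 1 s intervals over 3 min.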

[4] = biological target: KiSS-1 receptor (Homo sapiens) (UniProt Q969F8); experiment: Human kisspeptin (KISS1R) small molecule agonists, calcium flux assay in KISS1R-HEK293 cells (AID 1920064; active means well fitted curve in the direction sought with a large enough effect in the repeat runs; an effect the other way counts as inactive or inconclusive)
Chain of KiSS-1 receptor (Homo sapiens) (Q969F8 whole entry, looked up): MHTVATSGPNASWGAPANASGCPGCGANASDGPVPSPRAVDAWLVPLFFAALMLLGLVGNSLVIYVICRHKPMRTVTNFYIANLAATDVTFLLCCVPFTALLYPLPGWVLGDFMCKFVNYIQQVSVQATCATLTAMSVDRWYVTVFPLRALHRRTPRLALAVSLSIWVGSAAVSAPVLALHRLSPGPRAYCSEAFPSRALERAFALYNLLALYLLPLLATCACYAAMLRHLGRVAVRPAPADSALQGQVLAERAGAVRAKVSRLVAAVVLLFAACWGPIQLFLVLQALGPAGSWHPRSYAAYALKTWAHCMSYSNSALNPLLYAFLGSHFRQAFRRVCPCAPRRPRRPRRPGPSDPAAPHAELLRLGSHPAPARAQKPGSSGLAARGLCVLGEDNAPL
How it was run: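 Agonist mode: intracellular calcium rise tracked at 1 s intervals over 3 min (480/540 nm) immediately after compound addition to dye-loaded KISS1R-HEK293 stable cells. Each compound tested at 15 concentrations in triplicate.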

[5] = G protein-coupled receptor (GPCR) small molecule agonists, calcium flux assay: HEK293 wild type cell line counter screen (AID 1920065)
How it was run: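 Calcium flux counter screen: compound added in agonist mode at 15 concentrations in triplicate to dye-loaded parental HEK293 cells. Fluorescence (480/540) read kinetically for 3 min; ATP served as positive control.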

[6] = p53 small molecule agonists, cell-based qHTS assay with human liver microsomes (AID 1963577);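 further: p53 response element beta-lactamase reporter cells with liver microsomes plus NADPH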
How it was run: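 16 h, 37 C exposure of p53RE-bla cells to compounds with human liver microsomes and NADPH (0.5 mg/mL final each); detection via LiveBLAzer mixture, 2 h dark at room temperature.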

[7] = p53 small molecule agonists, cell-based qHTS assay with rat liver microsomes (AID 1963578)
How it was run: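 With rat liver microsomes and NADPH present (0.5 mg/mL final each), p53RE-bla cells are treated with compound for 16 h at 37 C. LiveBLAzer detection mixture is then applied for 2 h at room temperature in the dark.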

[8] = p53 small molecule agonists, cell-based qHTS assay with human liver microsomes: qHTS cell viability counter screen (AID 1963579); further: nearly all actives have a fitted effect of over 45% in size; further: potency means the concentration at half of the fitted maximal effect
How it was run: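 In this multiplexed counter screen, the reporter plates were subsequently treated with CellTiter-Glo so that cell viability, reflected by luminescence, could be recorded for p53RE-bla cells dosed 16 h with compounds under microsomal activation (HLM and NADPH).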

[9] = p53 small molecule agonists, cell-based qHTS assay with rat liver microsomes: qHTS cell viability counter screen (AID 1963580); further: nearly all actives have a fitted effect of over 45% in size
How it was run: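 After the beta-lactamase ratio was read, CellTiter-Glo was added to the same wells and luminescence measured at 30 min; cells had been treated 16 h at 37 C with compounds, rat liver microsomes and NADPH (0.5 mg/mL final each).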

[10] = p53 small molecule agonists, cell-based qHTS assay: qHTS cell viability counter screen (AID 1963581); further: nearly all actives have a fitted effect of over 45% in size
How it was run: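 Counter screen read by CellTiter-Glo luminescence (ATP content, 30 min at room temperature), run in the same wells as the beta-lactamase reporter read. HCT-116 p53RE-bla cells saw compounds for 16 h at 37 C.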

[11] = p53 small molecule agonists, cell-based qHTS assay (AID 1963582; active means well fitted activation curve with a large enough effect in the signal ratio in the repeat runs, not every such curve was filed as active; the % refers to the signal ratio)
How it was run: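 Read-out is beta-lactamase FRET fluorescence after 2 h at room temperature with LiveBLAzer B/G substrate. p53 response element-bla cells were treated 16 h at 37 C with compounds in DMSO, added 5 h after seeding.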

[12] = biological target: 5-hydroxytryptamine receptor 2A (Homo sapiens) (UniProt P28223); experiment: 5-hydroxytryptamine receptor 2A (HTR2A) small molecule antagonists, cell-based qHTS assay (AID 1963586); further: nearly all actives have a fitted effect of over 45% in size
Chain of 5-hydroxytryptamine receptor 2A (Homo sapiens) (P28223 whole entry, looked up): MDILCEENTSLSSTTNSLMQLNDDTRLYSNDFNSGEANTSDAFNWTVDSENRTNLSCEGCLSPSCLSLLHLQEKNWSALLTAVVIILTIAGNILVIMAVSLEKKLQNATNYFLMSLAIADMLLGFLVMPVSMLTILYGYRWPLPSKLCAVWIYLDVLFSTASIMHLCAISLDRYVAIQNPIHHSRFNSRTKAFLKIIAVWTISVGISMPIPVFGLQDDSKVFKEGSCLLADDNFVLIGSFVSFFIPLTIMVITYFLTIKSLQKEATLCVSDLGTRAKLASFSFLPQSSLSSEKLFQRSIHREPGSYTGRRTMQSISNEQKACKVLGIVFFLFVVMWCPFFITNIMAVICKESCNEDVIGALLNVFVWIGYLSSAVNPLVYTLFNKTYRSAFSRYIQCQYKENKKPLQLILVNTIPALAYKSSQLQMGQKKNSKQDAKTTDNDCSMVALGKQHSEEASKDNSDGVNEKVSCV
How it was run: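 CHO cells stably expressing human HTR2A were plated for 18 h at 37 C, then loaded with calcium dye for 1 h. Compounds were preincubated 5 min at room temperature before DOI (4 nM solution) was added. Kinetic fluorescence was read for 3 min.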

[13] = biological target: Muscarinic acetylcholine receptor M1 (Homo sapiens) (UniProt P11229); experiment: Cholinergic receptor muscarinic 1 (CHRM1) small molecule antagonists, cell-based qHTS assay (AID 1963588); further: nearly all actives have a fitted effect of over 40% in size; further: potency means the concentration at half of the fitted maximal effect
Chain of Muscarinic acetylcholine receptor M1 (Homo sapiens) (P11229 whole entry, looked up): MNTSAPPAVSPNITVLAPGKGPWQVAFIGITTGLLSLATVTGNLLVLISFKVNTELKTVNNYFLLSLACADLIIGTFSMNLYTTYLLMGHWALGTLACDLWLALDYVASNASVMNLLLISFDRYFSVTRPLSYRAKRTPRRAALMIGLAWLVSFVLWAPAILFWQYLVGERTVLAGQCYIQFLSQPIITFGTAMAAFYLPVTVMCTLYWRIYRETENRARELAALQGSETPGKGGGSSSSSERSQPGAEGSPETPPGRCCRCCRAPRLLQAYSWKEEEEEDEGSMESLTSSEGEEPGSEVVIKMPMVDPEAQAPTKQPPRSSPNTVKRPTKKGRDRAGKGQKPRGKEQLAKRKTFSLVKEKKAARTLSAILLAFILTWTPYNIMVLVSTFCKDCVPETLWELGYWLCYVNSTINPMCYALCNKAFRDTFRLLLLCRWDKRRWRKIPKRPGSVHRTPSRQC
How it was run: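 Compounds were tested at 15 concentrations in three independent runs. Dye-loaded CHRM1-CHO cells were exposed 5 min at room temperature before stimulation by acetylcholine added at 50nM. Intracellular calcium was read kinetically on FDSS for 3 min.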

[14] = biological target: Muscarinic acetylcholine receptor M1 (Homo sapiens) (UniProt P11229); experiment: Cholinergic receptor muscarinic 1 (CHRM1) small molecule agonists, cell-based qHTS assay (AID 1963589); further: nearly all actives have a fitted effect of over 35% in size; further: potency means the concentration at half of the fitted maximal effect
How it was run: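 Agonist-mode calcium-flux screen: compounds at 15 concentrations, three independent runs, were pin-transferred onto dye-loaded human CHRM1-CHO cells. Fluorescence was then recorded kinetically every second over minutes.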

[15] = biological target: Beta-2 adrenergic receptor (Homo sapiens) (UniProt P07550); experiment: Adrenergic beta2 receptor (ADRB2) small molecule antagonists, cell-based qHTS assay (AID 1963592); further: series mostly up to about 92 µM; nearly all actives have a fitted effect of over 50% in size
Chain of Beta-2 adrenergic receptor (Homo sapiens) (P07550 whole entry, looked up): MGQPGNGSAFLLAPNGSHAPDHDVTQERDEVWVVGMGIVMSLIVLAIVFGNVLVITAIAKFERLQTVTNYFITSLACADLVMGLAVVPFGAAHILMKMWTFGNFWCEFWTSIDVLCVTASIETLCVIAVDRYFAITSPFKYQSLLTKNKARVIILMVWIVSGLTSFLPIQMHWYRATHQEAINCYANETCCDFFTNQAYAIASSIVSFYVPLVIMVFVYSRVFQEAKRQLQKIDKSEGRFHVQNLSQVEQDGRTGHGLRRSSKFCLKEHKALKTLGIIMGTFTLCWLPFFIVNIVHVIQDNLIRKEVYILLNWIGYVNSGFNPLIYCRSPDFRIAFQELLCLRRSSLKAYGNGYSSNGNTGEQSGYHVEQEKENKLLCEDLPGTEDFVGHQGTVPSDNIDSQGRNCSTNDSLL
How it was run: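 Assay format: CHO-ADRB2 cells, 18-20hr seeding at 37C/5% CO2, then compound plus 1nM isoproterenol agonist mix for 0.5hr RT. Homogeneous time-resolved fluorescence cAMP detection after 1hr, expressed as 665/615 nm ratio.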

[16] = biological target: Beta-2 adrenergic receptor (Homo sapiens) (UniProt P07550); experiment: Adrenergic beta2 receptor (ADRB2) small molecule agonists, cell-based qHTS assay (AID 1963593);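 further: CHO cells stably overexpressing human ADRB2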
How it was run: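 CHO cells stably over-expressing ADRB2 were plated overnight at 37C, then dosed with compounds plus a stimulation mix containing 100uM IBMX and 25uM Ro-20-1724 for 0.5hr at room temperature. cAMP was measured by HTRF competition, 1hr.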

[17] = biological target: D(2) dopamine receptor (Homo sapiens) (UniProt P14416); experiment: Dopamine D2 receptor (DRD2) small molecule agonists, cell-based qHTS assay (AID 1963594); further: nearly all actives have a fitted effect of over 35% in size; further: potency means the concentration at half of the fitted maximal effect
Chain of D(2) dopamine receptor (Homo sapiens) (P14416 whole entry, looked up): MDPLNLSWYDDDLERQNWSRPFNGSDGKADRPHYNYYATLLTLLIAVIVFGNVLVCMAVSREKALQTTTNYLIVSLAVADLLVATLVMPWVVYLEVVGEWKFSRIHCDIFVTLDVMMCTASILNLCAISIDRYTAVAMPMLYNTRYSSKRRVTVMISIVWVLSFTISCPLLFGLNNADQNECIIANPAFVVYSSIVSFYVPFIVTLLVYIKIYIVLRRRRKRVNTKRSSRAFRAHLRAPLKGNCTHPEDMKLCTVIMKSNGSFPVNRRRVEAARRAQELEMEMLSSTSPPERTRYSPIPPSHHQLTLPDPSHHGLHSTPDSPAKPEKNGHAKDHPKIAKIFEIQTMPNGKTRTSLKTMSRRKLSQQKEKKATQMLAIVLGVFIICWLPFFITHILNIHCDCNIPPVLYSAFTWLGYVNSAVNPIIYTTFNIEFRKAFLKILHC
How it was run: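 HEK293 cells stably expressing human DRD2, pre-treated with PDE inhibitor Ro20-1724 (0.1 mM final) and compound 10 min at room temperature, then stimulated with NKH477 (200nM […]) for 30 min. cAMP read by HTRF (665/620 nm).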

[18] = biological target: D(2) dopamine receptor (Homo sapiens) (UniProt P14416); experiment: Dopamine D2 receptor (DRD2) small molecule antagonists, cell-based qHTS assay (AID 1963595; active means well fitted inhibition curve with a large enough effect in the signal ratio in the repeat runs, with a control signal flat; the % refers to the signal ratio)
How it was run: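 Readout: HTRF cAMP, cAMP-d2 competing with cellular cAMP for anti-cAMP cryptate, read after 1 h. Cells: DRD2-HEK293. Conditions: 0.1 mM Ro20-1724, 12 nM quinpirole, 200 nM NKH477, 30 min RT.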

[19] = cAMP Responsive Elements (CRE) small molecule antagonists, cell-based qHTS assay (AID 1963591; active means well fitted inhibition curve with a large enough effect in the signal ratio in the repeat runs, not every such curve was filed as active; the % refers to the signal ratio)
How it was run: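 Antagonist mode: compounds are added alongside the adenylyl cyclase activator NKH477 (0.25 uM final) to CRE-bla HEK293T cells for 3 h. LiveBLAzer FRET substrate, 2 h at room temperature, reports bla expression.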

[20] = cAMP Responsive Elements (CRE) small molecule agonists, cell-based qHTS assay (AID 1963590)
How it was run: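 Agonist mode: compound added to CRE-bla HEK 293T cells (2,000/well, 18 h after plating) for 3 h at 37 C/5% CO2. Reporter activity detected via FRET beta-lactamase substrate, 2 h room-temperature loading.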

Measured: Potency

CCCCCCCCCCCC[N+](C)(C)C
active: [1] 48.4 µM and 30.6 µM and 48.6 µM | [13] 374 nM and 421 nM and 334 nM | [14] 27.5 µM and 245 nM
not listed: [19] | [20]
inactive: all other assays above

CC(C)CC(C)CC(O)CC(C)C (stereo not drawn)
1.8 nM (active) and inactive: [17]
not listed: [20]
inactive: all other assays above

CCCCNS(=O)(=O)c1ccccc1
not listed: [13]
inactive: all other assays above

CCOC(=O)C1OC1c1ccccc1 (stereo not drawn)
not listed: [19]
inactive: all other assays above

Nc1ccc2c(c1)C(=O)c1ccccc1C2=O
inactive and 4.08 µM (active): [8]
active: [2] 756 nM and 243 nM
not listed: [16] | [17] | [18] | [20]
inactive: all other assays above

CC(O)CC(C)(C)O (stereo not drawn)
not listed: [13]
inactive: all other assays above

C=CCCCCCCCCC(=O)O
not listed: [20]
inactive: all other assays above

CC(=O)C1=C(C)[C@@H]2C[C@@]3(C1)[C@H](C)CC[C@H]3C2(C)C
not listed: [13]
inactive: all other assays above

COc1cc([C@H]2Oc3cc([C@H]4Oc5cc(O)cc(O)c5C(=O)[C@@H]4O)ccc3O[C@@H]2CO)ccc1O
not listed: [16] | [19] | [20]
inactive: all other assays above

CCCCCCCCCCN
not listed: [13] | [19]
inactive: all other assays above

COc1ccc(Nc2ccccc2)c(C)c1
not listed: [12]
inactive: all other assays above

CCCCCCCCCCO
not listed: [15] | [20]
inactive: all other assays above

CC1(C)O[C@@H]2[C@@H](CO[C@@]3(COS(N)(=O)=O)OC(C)(C)O[C@@H]23)O1
not listed: [12]
inactive: all other assays above

C=Cc1ccc(C)cc1
not listed: [20]
inactive: all other assays above

O=S(=O)(O)c1ccc(O)cc1
not listed: [14] | [16]
inactive: all other assays above

CCOCCO
not listed: [16]
inactive: all other assays above

CCCCCCO
not listed: [12] | [16]
inactive: all other assays above

CC(=O)c1ccccn1
not listed: [16]
inactive: all other assays above

COc1ccccc1O
inactive: all assays above

NS(=O)(=O)O
not listed: [13] | [20]
inactive: all other assays above

CC(=O)CC(=O)N(C)C
not listed: [12]
inactive: all other assays above

CCCCOCCOCCO
not listed: [17]
inactive: all other assays above

C=CC[N+](C)(C)CC=C
not listed: [13] | [14] | [20]
inactive: all other assays above

CCNc1cccc(C)c1
not listed: [12] | [19]
inactive: all other assays above

ClC/C=C/CCl
not listed: [19] | [20]
inactive: all other assays above

CCCC(C)=O
not listed: [12] | [18]
inactive: all other assays above

O=C1CCCCCCCCCCC1
not listed: [12]
inactive: all other assays above

Cc1ccc([N+](=O)[O-])cc1S(=O)(=O)O
not listed: [16] | [19]
inactive: all other assays above

CCCCNC(=O)NS(=O)(=O)c1ccc(C)cc1
not listed: [12]
inactive: all other assays above

Cc1cccc2ccccc12
not listed: [14]
inactive: all other assays above

COCC(C)O (stereo not drawn)
not listed: [14]
inactive: all other assays above
